sEH inhibitor: soluble epoxide hydrolase inhibitors, primary screen, biochemical, human sEH; recombinant human sEH enzymatic activity assay; Bifunctional epoxide hydrolase 2 (Homo sapiens), P34913; 91,000 compounds, 0.34% hits; inhibition, % at 2 µM; in the data active means inhibition above about 80%
sEH activator: soluble epoxide hydrolase activators, primary screen, biochemical, human sEH | Bifunctional epoxide hydrolase 2 (Homo sapiens), P34913 | AID 717, 2007 | activation, % at 2 µM | purified human sEH enzymatic activity, activator screen | 91,000 compounds, 0.04% hits; in the data active means activation above about 37%
CYP2C9 activ: human CYP2C9 activators, primary screen, biochemical, luminescence; Cytochrome P450 2C9 (Homo sapiens), P11712; recombinant CYP2C9, luciferin-H conversion; stronger effect = higher value; factor 1 = untreated enzyme, 0 = blocked; activation factor at 5 µM; 96,000 compounds, 1.4% hits; AID 1024, 2008;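 active means activation factor of 2 or more for CYP2C9 at a 5 µM dose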
CYP2C19 activ: human CYP2C19 activators, primary screen, biochemical, luminescence; Cytochrome P450 2C19 (Homo sapiens), P33261; recombinant CYP2C19, luciferin-H EGE luminescence; stronger effect = higher value; 0 = fully inhibited enzyme, 1 = untreated enzyme; activation factor at 5 µM; 96,000 tested, under 10 active; AID 1025, 2008;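 active means activation factor of at least 2 at 5 µM in the primary screen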
CYP2C19 inhib: blockers of cytochrome P450 2C19 activity – biochemical, luminescence, ADME assay, primary screen; P33261; CYP2C19 Supersomes, luciferin-H EGE luminescence, 30 min; inhibition, % at 5 µM; 96,000 compounds, 21% hits; AID 778, 2007;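 active means CYP2C19 inhibition above a set limit at 5 µM in the primary screen, cut at about 50% in these data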
CYP2C9 inh: blockers of cytochrome P450 2C9 activity – biochemical, luminescence, ADME assay, primary screen. 96,000 compounds, 20% hits. P11712. CYP2C9 Supersomes, luciferin-H conversion. AID 777, 2007. inhibition, % at 5 µM;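 active means blocking of liver enzyme CYP2C9 beyond about 50% at 5 µM, limit read from the data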
Each line names hits and unclear results; the compound was inactive in the other large screens. In the library only some 27% were active in any assay of this set; here they are far more common.

CCCN1CCN(C(=O)c2cccc3c2C(=O)N(CCOC)C3)CC1	none
Cn1c(CO)cnc1SCc1c(Cl)cccc1Cl	CYP2C19 inhib 81.7
CCC(c1nnnn1Cc1ccco1)N1CCN(c2cc(Cl)ccc2C)CC1 (stereo not given)	CYP2C9 inh 59
COc1ccccc1NC(=O)N(Cc1ccco1)Cc1cc2c(C)ccc(C)c2[nH]c1=O	none (no result: CYP2C9 activ, CYP2C19 activ, CYP2C19 inhib, CYP2C9 inh)
N#CC1=C(N)NC(SCc2ccc(Br)cc2)=C(C#N)C12CCCCC2	none (no result: CYP2C9 activ, CYP2C19 activ, CYP2C19 inhib, CYP2C9 inh)
NNC(=O)c1cnn(Cc2ccccc2)c1N	sEH inhibitor 87 (no result: CYP2C9 activ, CYP2C19 activ, CYP2C19 inhib, CYP2C9 inh)
COc1ccc(/C=N/n2cnnc2)cc1COc1ccccn1	none
O=C(COc1ccc(CO)cc1Cl)Nc1ccc(F)cc1	CYP2C19 inhib 58
CCOC(=O)c1ccc(NC(=O)CC2C(=O)N(c3ccc(F)cc3)C(=O)N2CCCOC)cc1 (stereo not given)	none
CC(=O)c1cc(-c2ccccc2)n(CCC(=O)NCc2cccs2)c1C	CYP2C19 inhib 73, CYP2C9 inh 54
CCOc1ccc(NC(=O)Cn2nnc(-c3ccccc3NC(=O)CC)n2)cc1	CYP2C19 inhib 100, CYP2C9 inh 89
Cc1ccc2c(c1)CN1CN2Cc2cc(C)ccc21	CYP2C19 inhib 54 (no result: sEH inhibitor, sEH activator)
CNC(=O)COC(=O)c1ccccc1Oc1ccccc1	none
Cn1cc(C(=O)c2ccccc2)cc1-c1nc2ccccc2n1C	CYP2C19 inhib 82.7, CYP2C9 inh 72.8
Cc1ccc(OCC(=O)OC2CCS(=O)(=O)C2)cc1 (stereo not given)	none
CCCCC(CC)C(=O)NCCc1ccc(S(N)(=O)=O)cc1 (stereo not given)	CYP2C9 inh 58.9
Cc1ccc(S(=O)(=O)N/N=C/c2ccc(C(=O)O)cc2)cc1	none
COc1cccc(NC(=O)CN2CCN(c3ccccc3F)CC2)c1	CYP2C19 inhib 62.2, CYP2C9 inh 67.3
COC(=O)c1[nH]c2ccc(C)cc2c1NC(=O)CCN1CCN(Cc2ccc3c(c2)OCO3)CC1	none (no result: sEH inhibitor, sEH activator)
O=C(COC(=O)c1cccnc1)Nc1ccccc1	none (no result: CYP2C9 activ, CYP2C19 activ, CYP2C19 inhib, CYP2C9 inh)
O=C(NCCOc1ccccc1)c1cncc(Br)c1	CYP2C19 inhib 84.0
CCCOc1ccc(/C=C/C(=O)Nc2ccc([N+](=O)[O-])cc2C)cc1	none
COc1ccc2ccccc2c1C1CC(=O)N2CN(C3CCCCC3)CSC2=C1C#N (stereo not given)	CYP2C19 inhib 55.2, CYP2C9 inh 89.5
COc1ccccc1-c1c(C#N)c(SCC(=O)N2CCCC2)nc(C)c1C(N)=O	none
CCOC(=O)N1CCN(c2nc(-c3cccc(OC)c3)cc(C(F)(F)F)n2)CC1	none
CCC(C)c1c(O)nc(SCC(=O)Nc2ccccc2)[nH]c1=O (stereo not given)	CYP2C19 inhib 73, CYP2C9 inh 76
COc1ccc(CCNC(=O)c2nnn(-c3ccc4c(c3)OCCO4)c2N)cc1OC	none
O=C(c1ccc(Cl)cc1)c1ccc(CN2C(=O)c3ccccc3C2=O)o1	none
CCOCCc1nnc(NC(=O)C(CC)c2ccccc2)s1 (stereo not given)	CYP2C19 inhib 56, CYP2C9 inh 87
N#CCCn1c(Cl)nc2ccccc21	none
O=c1c2ccccc2n(Cc2cccc(F)c2)c(=O)n1C1CCCC1	none (no result: sEH inhibitor, sEH activator)
CC(=O)c1c(C)n(-c2ccccc2)c2ccc(O)cc12	CYP2C19 inhib 82.5
COc1ccccc1Cc1noc(-c2cc(Cl)ccc2OC)n1	CYP2C9 activ 2.3
OCCN(Cc1ccccc1)Cc1cccc(Cl)c1Cl	CYP2C19 inhib 93.1, CYP2C9 inh 76.1
CC1CN(C(=O)CCN2C(=O)c3ccccc3C2=O)CC(C)O1 (stereo not given)	none (no result: CYP2C9 activ, CYP2C19 activ, CYP2C19 inhib, CYP2C9 inh)
CCCCSc1nnc2c(n1)[nH]c1ccccc12	none
COc1ccc(S(=O)(=O)N2CCN(C)CC2)cc1Br	none
CCN(CC)S(=O)(=O)c1ccc2[nH]cc(C(=O)NCCC3=CCCCC3)c(=O)c2c1	CYP2C19 inhib 75.8, CYP2C9 inh 91.1
CCOC(=O)c1c(C)nc2sc(C(N)=O)c(N)c2c1-c1ccc(OC)cc1	none
Cc1ccc(C)c(NC(=O)CN(C)S(=O)(=O)c2ccc(F)cc2)c1	none
COc1ccc(NC(=O)CSc2nnc(Cc3cccn3C)n2-c2ccc(OC)cc2)cc1	CYP2C9 inh 59 (no result: sEH inhibitor, sEH activator)
CC1Sc2ccccc2N(CC(=O)N(C(C)C)C(C)C)C1=O (stereo not given)	none
O=C(CCC(=O)N1CCOCC1)Nc1nnc(C2CCCCC2)s1	none
COCc1nnc(NS(=O)(=O)c2ccc([N+](=O)[O-])cc2)s1	CYP2C9 inh 82

Screening results from PubChem.
